Data taken from PubChem BioAssay AID803 (The Scripps Research Institute Molecular Screening Center, 2007).
The whole screen tested about 140,000 compounds, of which about 680 (0.49%) were called active. No stated cut-off is given here; in the data, active means activation above about 5% (passing the limit was not always enough); inactive means the rest. The full list was thinned out, with actives kept by preference.

The compounds below were run against Galanin receptor type 2 (Homo sapiens) (UniProt O43603) (assay: human galanin receptor 2 activators – cell-based, primary screen (AID 803;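 further: 0% = vehicle buffer wells and 100% = reference agonist at full effect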)). Settings: GALR2-expressing cells, agonist activation read-out; at 5.6 µM; stronger effect = higher value.
Galanin receptor type 2 (Homo sapiens), sequence (O43603 whole entry, looked up): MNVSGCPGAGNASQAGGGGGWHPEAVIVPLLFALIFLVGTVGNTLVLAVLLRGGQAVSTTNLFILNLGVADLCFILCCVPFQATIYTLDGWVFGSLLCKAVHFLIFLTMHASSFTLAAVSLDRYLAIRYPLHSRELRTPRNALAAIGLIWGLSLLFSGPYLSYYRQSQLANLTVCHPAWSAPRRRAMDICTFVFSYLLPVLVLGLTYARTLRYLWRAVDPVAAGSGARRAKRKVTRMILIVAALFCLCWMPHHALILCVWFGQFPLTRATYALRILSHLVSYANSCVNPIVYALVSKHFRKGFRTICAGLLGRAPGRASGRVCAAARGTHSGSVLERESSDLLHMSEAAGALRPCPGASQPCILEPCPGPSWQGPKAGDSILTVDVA

Compound	activation
O=C1c2cccc3cccc(c23)N1CN1CCN(c2ccccn2)CC1	-1.31% (inactive)
Cc1ccc(C(=O)Nc2ccc(C)c(S(=O)(=O)N(C)C)c2)s1	0.14% (inactive)
Cn1c(=O)oc2cc(S(=O)(=O)N3CCC(C(=O)Nc4ccc(OC(F)(F)F)cc4)CC3)ccc21	9.92% (active)
Cc1cccn2c(=O)c3cc(C#N)c(=O)n(CCCN4CCOCC4)c3nc12	2.81% (inactive)
CC12CN3CC(C)(CN(C1)C3c1ccc(Cl)cc1Cl)C2=O (stereo unspecified)	-0.09% (inactive)
O=C(O)CCC(=O)N(Cc1cccs1)Cc1cccs1	0.14% (inactive)
Cc1cc(C)nc(NC(=O)C(C)N2C(=O)c3ccccc3C2=O)n1 (stereo unspecified)	-2.31% (inactive)
CCOc1ccc(C(O)Cn2c(=N)n(CCN3CCCCC3)c3ccccc32)cc1 (stereo unspecified)	25.8% (active)
C=CCOc1nc2c(c(=O)n(C)c(=O)n2C)n1Cc1ccc(Cl)cc1Cl	1.61% (inactive)
O=S(=O)(Nc1ccccn1)c1ccc(Oc2ccccc2)cc1	-1.45% (inactive)
O=C(Cc1cccs1)Nc1nnc(SCc2ccc(F)cc2)s1	1.11% (inactive)
COc1cc(NS(=O)(=O)c2ccc(N=Cc3c(C)[nH]n(-c4ccccc4)c3=O)cc2)nc(OC)n1	-4.11% (inactive)
Cc1cccc(OCC(O)Cn2c(=N)n(CCN3CCOCC3)c3ccccc32)c1 (stereo unspecified)	-1.56% (inactive)
CNC(=S)N/N=C/c1cn(Cc2ccc(C)cc2)c2ccccc12	-1.46% (inactive)
COc1cc(NC(=O)c2cc([N+](=O)[O-])ccc2Br)ccc1NC(=O)c1ccco1	-2.01% (inactive)
COCC(=O)N=Nc1c(O)[nH]c2ccccc12	-0.5% (inactive)
COCCN(CCOC)S(=O)(=O)c1ccc(C(=O)Nc2nc3c(s2)CCc2ccccc2-3)cc1	12.8% (active)
COc1ccc(C2CC(c3cccs3)=NN2C(=O)COC(=O)c2cc3ccccc3cc2O)cc1OC (stereo unspecified)	0.22% (inactive)
CCC(c1nnnn1C1CCCC1)N(Cc1cccs1)Cc1cc2cccc(C)c2[nH]c1=O (stereo unspecified)	-1.09% (inactive)
Cc1ccc(-c2cc(C(=O)NCc3cn(C)nc3C)c3cc(Br)ccc3n2)cc1	5.13% (active)
O=C(Nc1ccccc1)/C(=C/c1ccc([N+](=O)[O-])cc1)NC(=O)c1ccccc1	5.48% (active)
CC(=O)CCC(=O)c1ccc2ccccc2c1	-2.23% (inactive)
O=C(CSc1ccccc1)Nc1cc(Cl)ccc1Oc1ccccc1	-0.74% (inactive)
Cc1ccc(S(=O)(=O)N2CCN(CC(=O)N/N=C/c3cc([N+](=O)[O-])ccc3Cl)CC2)cc1	-0.78% (inactive)
COc1ccccc1C1SCCN1C(=O)c1ccc([N+](=O)[O-])cc1 (stereo unspecified)	0.57% (inactive)
O=C(CCc1ccc(S(=O)(=O)N2CCOCC2)cc1)NN=C1CCCCCCC1	-0.53% (inactive)
